Compound activity: PubChem BioAssay, National Center for Advancing Translational Sciences (NCATS)
PLK1 PBD inh: qHTS for Inhibitors of PLK1-PDB (polo-like kinase 1 - polo-box domain): Primary Screen; Plk1 PBD binding of FITC phosphopeptide, fluorescence polarization; Potency, µM, for the others: max response, negative = inhibition, usual class: inhibitors; actives 2.8% (n = 360,000); note: series mostly up to about 57 µM; nearly all actives have a fitted effect of over 65% in size
Sfp inh: qHTS Assay for Inhibitors of Bacillus subtilis Sfp phosphopantetheinyl transferase (PPTase); 4'-phosphopantetheinyl transferase ffp (Bacillus subtilis), Q9F4F7; Biochemical Sfp PPTase activity, qHTS; Potency, µM, inactives show largest response in the series, negative = inhibition, most hits filed as inhibitors; actives 3.5% (n = 310,000); AID 1490, 2009;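 note: the enzyme is Sfp with the accession as filed and its product quenches rhodamine fluorescence; 0% = enzyme reaction without inhibitor and -100% = no enzyme wells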
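Fluorescence-quenching assay with 15 nM Sfp, 5 uM rhodamine-CoA and 12.5 uM BHQ-2-labelled ybbR peptide in pH 7.6 Hepes/MgCl2 buffer. Enzyme was pre-incubated with compound for 15 min at room temperature. Rate was taken from the 30-min fluorescence change (525/598 nm).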
ALOX12 inh: Primary qHTS assay for inhibitors of human arachidonate 12S-lipoxygenase (ALOX12): Round 2 | purified 12hLO, xylenol orange hydroperoxide absorbance | AID 1671190, 2021 | actives 1.1% (n = 580,000) | Potency, µM (top dose mostly 108 µM), for the others: top-dose activity change, negative = inhibition, hits mostly inhibitors | Polyunsaturated fatty acid lipoxygenase ALOX12 (Homo sapiens), P18054
Target sequence (P18054 whole entry, looked up): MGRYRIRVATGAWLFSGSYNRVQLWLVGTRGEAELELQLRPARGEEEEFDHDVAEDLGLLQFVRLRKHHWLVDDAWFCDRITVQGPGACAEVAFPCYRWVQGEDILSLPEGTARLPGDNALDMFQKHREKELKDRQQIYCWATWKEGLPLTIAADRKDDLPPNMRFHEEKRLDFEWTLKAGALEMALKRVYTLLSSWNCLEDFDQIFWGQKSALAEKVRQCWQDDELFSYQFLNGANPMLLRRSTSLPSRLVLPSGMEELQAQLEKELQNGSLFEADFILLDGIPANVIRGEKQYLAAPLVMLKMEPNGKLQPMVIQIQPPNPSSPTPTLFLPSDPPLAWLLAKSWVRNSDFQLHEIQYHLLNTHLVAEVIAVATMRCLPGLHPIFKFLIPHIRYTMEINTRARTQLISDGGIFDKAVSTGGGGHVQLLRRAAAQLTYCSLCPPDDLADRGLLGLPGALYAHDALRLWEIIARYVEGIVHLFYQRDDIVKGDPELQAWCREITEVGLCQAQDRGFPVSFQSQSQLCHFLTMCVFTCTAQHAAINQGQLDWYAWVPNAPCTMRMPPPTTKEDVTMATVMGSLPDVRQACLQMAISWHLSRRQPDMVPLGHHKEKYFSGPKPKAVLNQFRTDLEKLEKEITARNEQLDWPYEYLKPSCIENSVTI
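Hydroperoxide product was detected by ferrous iron/xylenol orange as the 573 to 405 nm absorbance ratio. Arachidonic acid at 40 uM (final) was turned over for 30 min at room temperature by 150 nM human 12hLO, pH 7.0 Hepes buffer, after 15 min compound preincubation.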
VDR inh: Inhibitors of the vitamin D receptor (VDR): qHTS; VDR-SRC2-3 peptide fluorescence polarization, 2 h; Potency, µM, without a hit: max response, negative = inhibition, usual class: inhibitors; actives 0.93% (n = 400,000)
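Fluorescence polarization assay measuring small-molecule disruption of VDR binding to the coregulator peptide SRC2-3. Compounds were pin-transferred (23 nl) into the reagent mix and incubated 2 h at room temperature before reading.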
* marks the source's active call; other numbers are inactive results; ? = inconclusive; · = no result given; [ ] = remark or other dose. The list is not random: actives were taken first. Their share in the collection is about 4.2%. Calls come from the whole dose curve; as a rule, active = well fitted curve in the direction sought with a large enough effect; inconclusive = small, poorly fitted or top-dose-only effect, or another doubt; inactive = no such curve, though single readings can be large; an effect the other way counts as inactive or inconclusive. Unless noted, % is set by controls: 0 for no effect and ±100 for the full control effect; potency is the fitted concentration of half-maximal effect.

SMILES	PLK1 PBD inh	Sfp inh	ALOX12 inh	VDR inh
CCc1nnc(N/N=C/c2ccc(N3CCC(C)CC3)c([N+](=O)[O-])c2)n1N	-1.4%	70.8µM*	?	17.8µM*
COC(=O)c1c(SCC(=O)Nc2cccc(Cl)c2C)[nH]c2ccccc2c1=O	·	·	-7.9%	15.1%
COc1ccc(C)cc1NC(=O)c1cnc(N2CCCCC2)c2ccccc12	·	·	0.7%	·
Cc1ccccc1Nc1nc(CSc2nnnn2-c2ccccc2)cs1	?	44.7µM*	?	3.9%
CCc1nc(C)ccc1OCC(=O)NCCCN(C)C	-2.4%	?	?	0.0%
Cc1ccc(CCNC(=O)CS(=O)Cc2nc(-c3ccccc3C)oc2C)cc1 (stereo not given)	·	·	?	-11.1%
NC(=S)N/N=C/c1ncc(C(F)(F)F)cc1Cl	-4.1%	25.1µM*	·	?
OC(CCN1CC2CCC(CC2)C1)(Cc1ccccc1)c1ccco1 (stereo not given)	-21.3%	·	2.51µM*	?
COc1ccc(/C=C/C(=O)Nc2ccccc2)cc1S(=O)(=O)N1CCOCC1	-4.0%	26.9%	4.1%	3.2%
Oc1ccc(F)c2cccnc12	5.32µM*	4.6%	-29.2%	39.8µM*
CCCc1noc(-c2ccn3c(CNC(=O)Cc4cccc(F)c4)nnc3c2)n1	·	·	0.6%	·
OCCOCCNc1ncnc2c1cnn2-c1ccc(Cl)cc1	-12.6%	12.3%	6.1%	13.7%
Cc1ccc(/C=C/S(=O)(=O)NCC(=O)OCCO)cc1	·	·	-34.1%	·
COc1ccc(-c2c(C)oc3cc(OCC(=O)Nc4ccc5c(c4)OCO5)ccc3c2=O)cc1	·	·	-6.3%	·
Cc1ccccc1Oc1nc2c(C)cccn2c(=O)c1/C=C(\C#N)C(=O)Nc1c(C)n(C)n(-c2ccccc2)c1=O	-28.6%	?	-18.7%	50.1µM*
O=C(Nc1ccccc1)c1c2c(nc3ccccc13)CCC2	·	·	35.5µM*	·
C/C(=N\NC(=O)c1ccn(C)n1)c1ccc(NC(=O)c2cccc(F)c2)cc1	-7.6%	9.3%	4.47µM*	34.9%
c1ccc(Cn2c(-c3cccs3)nc3nc4ccccc4nc32)cc1	·	9.0%	0.0%	·
O=C(/C=C/c1ccc([N+](=O)[O-])cc1)NCCc1ccccc1	16.8µM*	-4.4%	-4.9%	?
O=C(CN1CCC(NC(=O)Nc2ccccc2)CC1)Nc1ccccc1F	0.1%	6.8%	7.1%	0.0%
COc1ccccc1NC(=O)C(C)n1cnc2c(oc3nc4c(cc32)CCCC4)c1=O (stereo not given)	5.7%	2.7%	-4.2%	?
CCOC(=O)NC1(NC(C)C)Oc2ccccc2O1	?	?	25.1µM*	-6.9%
O=C(c1ccc(Cl)c(S(=O)(=O)NCc2ccco2)c1)N1CCN(c2ccccc2F)CC1	26.7µM*	5.9%	17.0%[57.4 µM]	-10.4%
CCC(=O)N1CCN(c2nc3c(s2)CC(C(=O)NCc2ccccc2)CC3)CC1 (stereo not given)	·	·	32.7%	·
CC(C)Nc1nnc(SCc2cc(=O)n3ccsc3n2)s1	-13.9%	56.2µM*	9.4%	4.1%
SMILES	PLK1 PBD inh	Sfp inh	ALOX12 inh	VDR inh
CCOC(=O)c1c(C)oc2c1c(C=NCc1ccccn1)c(O)c1ccccc12	-13.1%	17.8µM*	3.2%	-6.3%
CCn1c(SCC#N)nc2c(c1=O)C1(CCCC1)Cc1ccccc1-2	-10.0%	5.7%	-12.3%	-7.7%
O=C(/C=C/c1ccccc1)c1ccc(O[C@H]2OC(CO)C(O)C(O)C2O)cc1O (stereo not given in full)	·	-31.7%	·	15.8µM*
CC1CCCCC1NC(=S)NC(=O)c1cccs1 (stereo not given)	-10.7%	9.9%	14.1µM*	12.7%
COc1cccc(-n2nnc3c(=O)n(Cc4ccc(Br)cc4)cnc32)c1	1.5%	35.5µM*	5.1%	4.1%
CC1CCN(CC(=O)Nc2ccccc2-c2ccccc2)CC1	-0.9%	9.5%	-3.9%	-0.9%
O=C(Cc1cc(=O)[nH][nH]1)N/N=C/c1c(F)cccc1Cl	-1.6%	15.8%	4.0%	-5.0%
COc1ccc(-c2c(-c3cc(OC)cc(OC)c3)n(C)c3ccc(-c4ccc(OC)cc4F)cc23)cc1	-13.8%	·	-11.0%	3.2%
O=C(Nc1ccc(F)cc1)c1cc2n(n1)CC(c1ccc3c(c1)OCO3)OC2 (stereo not given)	·	·	34.4%	·
OC[C@H]1O[C@@H](Oc2cc(O)cc(C=Cc3ccc(O)cc3)c2)[C@H](O)[C@@H](O)[C@H]1O	·	·	-24.4%[57.4 µM]	·
N#C/C(C(=O)c1ccccc1)=C1/SC=C(N)N1c1ccccc1	·	35.5µM*	·	·
Cc1noc(C)c1[S+](=O)([O-])N1CCC(N2Cc3cccn3C2=O)CC1	·	·	18.4%	·
CCC(C(=O)O)N1C(=O)/C(=C/c2cccn2C)SC1=S (stereo not given)	39.0%	19.1%	?	1.5%
O=C(COc1ccccc1[N+](=O)[O-])N/N=C/C=C/c1ccco1	-7.6%	50.1µM*	29.5%	-6.4%
COc1ccc(C(=O)Nc2nccs2)cc1C12CC3CC(CC(C3)C1)C2	·	·	43.5%	·
COc1ccc(-c2nc(=S)[nH][nH]2)cc1OC	-8.8%	56.2µM*	?	-19.5%
CCCC(=O)Nc1sc(C)c(C)c1C#N	21.2µM*	-22.4%	-10.2%	1.8%
COc1cc(OC)c(NC(=O)COc2ccccc2-c2nnc(-c3ccccc3)o2)cc1Cl	·	·	-6.3%	0.9%
CCOC(=O)c1c(NC(C)=O)sc2c(O)cccc12	0.5%	2.8%	-0.2%	9.8%
C=CCn1c(SCC(=O)Nc2nnc(C)s2)nnc1-c1cccnc1	21.2µM*	-8.8%	28.9%	-3.3%
O=C1Nc2ccccc2C(=O)N2CCC[C@@H]12	·	0.2%	-11.8%	-0.5%
CCN(CC)CCCNC(=O)c1cc(-c2ccc(OC)cc2)nc2ccccc12	·	·	6.31µM*	·
CN(C)/C=C/C(=O)c1ccc(Br)cc1	-16.7%	3.3%	7.94µM*	-12.7%
CCOCCCNC(=S)N(CCO)Cc1cc2cc3c(cc2[nH]c1=O)OCCO3	-11.1%	56.2µM*	0.0%	-12.3%
COCCNC(=O)C1(C)CCCc2cnc(Nc3ccccc3)nc21 (stereo not given)	·	·	-2.9%[176 µM]	·
CCc1cccc(NC(=O)CCS(=O)(=O)c2ccc(Br)cc2)c1	13.4µM*	-1.7%	-3.9%	79.4µM*
CS(=O)(=O)N1CCN(Cc2ccc(C(F)(F)F)cc2)CC1	-4.3%	56.2µM*	?	-3.2%
Cc1ccc(NC(=S)NCc2ccc3c(c2)cc(C)n3C)c(C)c1	18.9µM*	12.6%	35.5µM*	?
